Screens as filed in PubChem BioAssay.
Rows were chosen to be rich in hits. Some 0.97% of all compounds tested hit in one or more screens of this group.
MBNL1 CUG block: blocks human MBNL1 binding to CUG repeat RNA | TR-FRET MBNL1-His/biotin-(CUG)12 binding, 665/545 ratio | Potency, µM (titrated, usually from 57.5 µM), most hits filed as inhibitors | 280,000 compounds, 0.036% hits | AID 2675; active = well fitted inhibition curve with a large enough effect in the signal ratio, with a control signal flat, not every such curve was filed as active; inconclusive = small, poorly fitted or top-dose-only effect, or effect the other way, or a change in a side signal; inactive = no such curve, though single readings can be large or run the other way; the % refers to the signal ratio
Target sequence (Q9NR56 whole entry, looked up): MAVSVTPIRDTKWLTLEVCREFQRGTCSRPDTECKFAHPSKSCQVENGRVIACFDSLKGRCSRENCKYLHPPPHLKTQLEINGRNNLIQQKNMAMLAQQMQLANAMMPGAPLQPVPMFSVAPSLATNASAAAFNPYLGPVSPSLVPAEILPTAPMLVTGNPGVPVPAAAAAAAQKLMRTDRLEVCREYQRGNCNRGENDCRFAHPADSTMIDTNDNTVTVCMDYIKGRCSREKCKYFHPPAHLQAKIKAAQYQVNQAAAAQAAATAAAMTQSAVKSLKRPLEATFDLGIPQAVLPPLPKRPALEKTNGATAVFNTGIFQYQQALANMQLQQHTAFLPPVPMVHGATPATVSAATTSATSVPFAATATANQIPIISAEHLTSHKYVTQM
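Ratiometric TR-FRET (665 over 545 nm, excitation 340 nm) tracks disruption of MBNL1-His/biotin-(CUG)12 complex after 60 min at room temperature, with compounds at 92 nM to 58 uM final.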
uPA generation: inhibitors of cell surface uPA generation; Potency, µM (top dose mostly 38.3 µM), hits mostly inhibitors; cell surface uPA generation assay, qHTS; 330,000 compounds, 0.31% hits; AID 540303; active = well fitted inhibition curve with a large enough effect; inconclusive = small, poorly fitted or top-dose-only effect; inactive = no such curve, though single readings can be large or run the other way; tested in mouse RAW 264.7 cells; note: nearly all actives have a fitted effect of over 55% in size
Akt phos inh: blocks phosphorylation of Akt; Neuro2A IGF-stimulated pAkt S473 HTRF, 20 min; hits give low values; activity change, % for hits at 50 µM; 360,000 compounds, 0.32% hits; in the data active = activity change below about -80%; inconclusive = mostly about -51% to -80%
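Neuro2A cells (4,500/well, DMEM with 0.5% FBS) were treated with compound at a single 50 µM final concentration, stimulated with 6 nM IGF for 20 min at 37 °C, and lysed. Phospho-Akt Ser473 was read by HTRF as 665/615 ratio ×10^4.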
Epigenetic derep: epigenetic control regulation, reporter derepression. 280,000 compounds, 0.2% hits. Potency, µM (highest dose often 53.9 µM), usual class: activators. murine LDR cells, GFP reporter derepression, 30 h; note: nearly all actives have a fitted effect of over 60% in size
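Readout is the number of GFP-expressing murine LDR cells, counted by cytometry following washing. Cells were treated with compound for 30 h at 37 C; the stably integrated CMV-GFP locus is normally silent.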
Mm-Cpn inhibitor: M. maripaludis TRiC chaperonin inhibition; purified Mm-Cpn ATPase, ADP Transcreener TR-FRET; Potency, µM (highest dose often 76.9 µM), usual class: inhibitors; 330,000 compounds, 0.031% hits; AID 504842; note: nearly all actives have a fitted effect of over 80% in size
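ATPase read-out: TR-FRET ADP immunoassay (anti-ADP Eu cryptate vs ADP-d2), ex 320 nm, em 590/665 nm; signal drops as ADP forms. Enzyme 25 nM, ATP 10 uM, 30 min at 37°C after 10 min compound preincubation.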
CCT modulator: modulators of cytosolic chaperonin (CCT/TRiC) activity | AID 651819 | activity change, % (test concentration not listed), hits read low | 360,000 compounds, 0.3% hits | purified chaperonin ATPase assay, HTRF ADP detection, 30 min; in the data active = activity change below about -30%
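Enzyme 40 or 20 nM (batch-dependent) in Tris pH 7.4/KCl/MgCl2/DTT; cpd 76 uM single point; ATP 10 uM; 30 min 37 °C; Transcreener ADP HTRF detection, 30 min RT; ratio 665/615.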
Large screens that a line does not name were inactive. Unless noted, calls come from the whole dose curve; as a rule, active = well fitted curve in the direction sought with a large enough effect; inconclusive = small, poorly fitted or top-dose-only effect, or another doubt; inactive = no such curve, though single readings can be large; an effect the other way counts as inactive or inconclusive.

COc1ccc2cc(/C=N/NC(=O)c3ccc(CN(c4ccc(C)c(C)c4)S(C)(=O)=O)cc3)c(Cl)nc2c1	Epigenetic derep 22µM, Mm-Cpn inhibitor inconclusive
CN(CC(=O)Nc1cccc(F)c1)C(=O)c1ccc(C2SCCS2)cc1	none (no result: MBNL1 CUG block, Epigenetic derep)
Cc1cc(Nc2ccc(C)c(Cl)c2)n2nc(-c3ccccc3)nc2n1	Epigenetic derep 11µM (no result: MBNL1 CUG block, uPA generation, Akt phos inh, Mm-Cpn inhibitor, CCT modulator)
COc1ccc(C)cc1N=Nc1ccc(O)c2ncccc12	uPA generation 3.5µM
Cc1ccc(NC(=O)CS(=O)CC(=O)N(CC(=O)NC2CCCC2)c2cc(C)ccc2C)cc1 (stereo not given)	CCT modulator -93
CCOc1ccc(NC(=S)NCc2nc3ccccc3[nH]2)cc1	none
CCOc1ccc(-c2cc(C(=O)N3CCN(c4ccccn4)CC3)c3ccccc3n2)cc1	none (no result: uPA generation)
CCCCCN1C=CC(=C2C(=O)c3ccccc3C2=O)C=C1	MBNL1 CUG block inconclusive, uPA generation 0.022µM
O=C(Nc1ccccc1NC(=O)NC1CCCCC1)NC1CCCCC1	none (no result: uPA generation)
COc1ccc(C(CNC(=O)c2cccc(S(=O)(=O)Nc3ccc(F)cc3)c2)N2CCOCC2)cc1 (stereo not given)	none (no result: MBNL1 CUG block, Epigenetic derep, Mm-Cpn inhibitor)
CN1CCCC(C#CC(O)(c2ccccc2)c2ccccc2)C1 (stereo not given)	none
N#C/C(=C/c1ccc(N2CCOCC2)o1)c1ccc(Br)cc1	Epigenetic derep 4µM
C(#Cc1ccccc1)C[N+]1(CC#Cc2ccccc2)CCCCC1	none
CCN(CC)C(=O)C1CCCN(C/C(C)=C/c2ccccc2)C1 (stereo not given)	none (no result: uPA generation)
Cc1cc(C)cc(OCCCC(=O)O)c1	Akt phos inh -106%
Cc1nc2sccn2c(=O)c1S(=O)(=O)Nc1ccc(N2CCN(S(C)(=O)=O)CC2)cc1	none
COc1cc(C(=O)Nc2nnc(S(=O)(=O)N3CCCCCC3)s2)cc(OC)c1OC	CCT modulator -32 (no result: Epigenetic derep)
Cc1ccc(NC(=O)CN2C(=O)NC(C)(c3ccccc3)C2=O)c(C)c1 (stereo not given)	CCT modulator -60 (no result: Epigenetic derep)
N#C/C(=C\c1cc([N+](=O)[O-])c(N2CCOCC2)cc1N1CCOCC1)c1nc2ccccc2[nH]1	MBNL1 CUG block inconclusive
O=C(NNC1=NS(=O)(=O)c2ccccc21)c1ccc(Cl)cc1	uPA generation 3.5µM
C=C(C(=O)Nc1ccccc1)c1ccc(C)cc1	none (no result: MBNL1 CUG block, Epigenetic derep)
Cn1cc(C(=O)c2ccc(Cl)cc2Cl)cc1C(=O)N/N=C(\N)COc1ccccc1	Akt phos inh -109%
Cc1ccc(NCN2C(=O)c3ccccc3C2=O)c(C)c1	none
O=C(NCc1cccnc1)c1ccc2c(c1)OCO2	none
C=CC(C)(C)c1c2occc2c(O)c2ccc(=O)oc12	none (no result: MBNL1 CUG block, Epigenetic derep)
O=C(CSc1c2c(nc3ccc(Cl)cc13)CCCC2)NCCCN1CCOCC1	uPA generation 8.91µM
NC(=O)CSc1nnc(-c2cc3ccccc3o2)n1Cc1ccccc1	CCT modulator -61.9
Cc1cc(C)cc(N(C)S(=O)(=O)c2nnc(NC(=O)COc3ccc(C)c(C)c3)s2)c1	none (no result: MBNL1 CUG block, uPA generation, Akt phos inh, Mm-Cpn inhibitor, CCT modulator)
CCn1c(C)nc2cc(C(=O)NNS(=O)(=O)c3c(C)c(C)cc(C)c3C)ccc21	Akt phos inh -120.0%
O=C(O)/C=C/C(=O)c1ccc2c(c1)CCc1ccccc1-2	uPA generation 5µM (no result: MBNL1 CUG block, Epigenetic derep)
Cc1ccc(NC(=O)c2cnn(-c3ccccc3)c2NC(=O)c2ccco2)cc1C	CCT modulator -39
CC1Cc2cc(S(=O)(=O)N3CCC(C(=O)N(C)Cc4ccco4)CC3)ccc2N1C(=O)C1CCC1 (stereo not given)	uPA generation inconclusive (no result: Akt phos inh, Epigenetic derep)
CCOC(=O)c1nnn(CC(=O)N2N=C(c3ccccc3)CC2c2ccccc2)c1C(=O)OCC (stereo not given)	MBNL1 CUG block inconclusive, Akt phos inh -83%
COCCNC(=O)Cc1c(C)c2c(cc(C)c3c(C)coc32)oc1=O	none (no result: Epigenetic derep)
COc1ccccc1NC(=S)N(Cc1ccco1)Cc1cc2cc(C)c(C)cc2[nH]c1=O	MBNL1 CUG block inconclusive, uPA generation 4µM
O=C(O)c1ccc(NCc2cccnc2)c([N+](=O)[O-])c1	MBNL1 CUG block inconclusive, CCT modulator -53 (no result: Epigenetic derep)
COc1cc(/C=C(\C#N)c2nc3ccc(C)cc3[nH]2)ccc1OCc1ccc(C)cc1	Epigenetic derep 5.6µM (no result: MBNL1 CUG block, uPA generation, Akt phos inh, Mm-Cpn inhibitor, CCT modulator)
c1ccc2c(c1)oc1c(NCCCn3ccnc3)ncnc12	none
COc1ccc(C(=O)N(C)Cc2cnn(Cc3ccccc3)c2)cc1S(=O)(=O)N1CCOCC1	uPA generation 2µM (no result: MBNL1 CUG block, Epigenetic derep)
